# Target: SEZ6L
# Test: pooled miR-30 sensor sort-seq; sequence = guide strand
# Conditions: shRNA
# Note: reference of the scale not given here.
row,Sequence,sensor-assay potency score (higher = more potent)
1,TAGATGGTCAAGATGTCACTGT,-0.115
2,TAATTTTCTCACAAAATGGGGG,-0.33
3,TAGACTGTCACGTTGTATGTGC,0.1
4,TTGGAGAAGCTCACACTGCAGA,-0.466
5,TCGGACGTGAACTCGATGCGGA,-0.799
6,TTGTCATGCAGCAACAGCCTCT,-0.492
7,TGGATATCTAAGAAGATCCGTT,-0.621
8,TTATAGGTCGGGTCGGATGTAG,-0.637
9,TTGGTATCCATTTTCAGGCAGC,-0.526
10,TCCAGATACAATCTTCACCTTC,-0.983

# Target: SFRP4
# Test: as above
# Conditions: shRNA
row,Sequence,sensor-assay potency score (higher = more potent)
1,TTTACTAAGCTGATCTCTCCAT,-0.0154
2,TTTTACACTTGCACCGATCGGG,0.497
3,TAGACAGGCAGCTCGTCGCAGG,-0.454
4,TTTTCTTCTTGTCCTGAACTGT,-0.361
5,TATGGATCTTTTACTAAGCTGA,-0.661
6,TTACTAAGCTGATCTCTCCATT,-0.515
7,TTTACATCCACCACCGTTGTGA,0.315
8,TTTTCAAGAAGCATCATCCTTG,0.0999
9,TTGGCATGAATAACATAGCTGT,-0.164
10,TTGTCCTGAACTGTTCTCCGCT,0.199
11,TTTACACTTGCACCGATCGGGG,-0.824
12,TATCCACTTAACATCCTCCGGG,0.611

# Target: SFT2D2
# Test: as above
# Conditions: shRNA
row,Sequence,sensor-assay potency score (higher = more potent)
1,AAGAGGTGTAGTCCCTTCCTGG,-1.12
2,ATCACAAGCAACACATTGCTGC,-0.583
3,TTATCCTGGTACTCCAGCTTAA,-1.39
4,TATAGCAAAACACGCAATGAAG,-1.77
5,TCAAACATTCGCTTCAGCTGTT,0.727
6,TACAAAACTGTCCACCAGCTTC,-0.963
7,TGATAGTTGCAATCAAACGAGT,-0.692
8,TTGCAATCAAACGAGTAGGCTC,-0.3
9,TTAATGAAGATGCCTCAACAAC,-1.49
10,TTTATCCTGGTACTCCAGCTTA,-0.866
11,TGCAAAACACAACAGCACCATG,-1.45

# Target: SFTA2
# Test: as above
# Conditions: shRNA
row,Sequence,sensor-assay potency score (higher = more potent)
1,AATTTGTCAGAAAAGACTCCTT,-0.354
2,TTTGTCAGAAAAGACTCCTTCA,0.111
3,ATGGTGTTGAGATCTTGCATGG,-1.27
4,TGGAGGGTGACGCTGGTCCCTG,-1.43
5,TCCATGTGAGCTGCCAAGGAGG,-1.63
6,TTCCATGTGAGCTGCCAAGGAG,-0.915
7,TGTCAGAAAAGACTCCTTCAGC,-0.402
